Laboratory results from PubChem BioAssay AID1347416 (National Center for Advancing Translational Sciences (NCATS), 2020).
Among all 4,100 compounds or so, about 1,600 (39%) were called active. About 25% were inconclusive and are not listed. This is one part of the list. Values without a mark were called inactive. Calls follow the shape of the dose curve; as a rule, active = well fitted inhibition curve with a large enough effect; inconclusive = small, poorly fitted or top-dose-only effect; inactive = no such curve, though single readings can be large or run the other way.

Test: qHTS Validation assay for Inhibitors of Plasmodium falciparum Dd2 growth in vitro; also: nearly all actives have a fitted effect of over 70% in size
Settings: P. falciparum Dd2 in RBCs, SYBR Green growth, 72 h; series mostly up to 28.7 µM; activity change, negative = inhibition: at the top concentration
Source text: Malaria, a parasitic disease spread to humans through the bite of a Plasmodium infected Anopheles mosquito, continues to be a global health burden affecting millions of people, with an estimated 228 million cases and 405,000 deaths in 2018. Concerns about safety and limitations of current antimalarial treatments strongly emphasize the need to develop new therapeutic options. The scarce number of chemotypes and validated drug targets with efficacy against the liver stage, have hindered development of new antimalarials. To address this, a chemoprophylactic drug discovery effort was conducted through a combined phenotypic high-throughput asexual blood stage and liver stage screen, providing a robust foundation to identify liver-stage active lead chemotypes. Compounds were initially screened against Plasmodium falciparum Dd2 strain parasites using a in vitro SYBRGreen-1 based 72 hr proliferation assay to identify novel chemotypes to advance to liver stage assays. NIH/NCATS Early Translation Branch Assay Submitter (PI): Anton Simeonov Ph.D.
[…] Assay Protocol: PROTOCOL TABLE (as described by Inglese et al., 2007) SEQUENCE No. (e.g., 1, 2, 3, etc.); PARAMETER (e.g., Cells, Incubation, Reagent, etc.); VALUE; DESCRIPTION SEQUENCE, Parameter, Description 1; Reagent; 3 uL complete malaria growth medium, 1536 TC treated Black clear bottom plate 2; Controls; 23 nL positive control artesunate (300 nM final) to column 1; Neutral control DMSO to columns 2-4 3; Compound; 23 nL of compounds in dose response concentration (29 uM to 0.5 nM final) 4; Reagent; 5 uL malaria infected red blood cells (2.5% hematocrit final, 0.3% parasitemia 5; Time; 72 hours at 37C (5% O2, 5% CO2, 90% N2; 95% Rh) 6; Reagent; 2 uL lysis buffer/SYBRGreen-1, 25 sec shake immediately following dispense 7; Time; ~16 hours at 37C (5% O2, 5% CO2, 90% N2; 95% Rh) 8; Detector; EnVision (PerkinElmer) bottom read at 485/14nm excitation and 535/25 nm emission NOTES (numbers refer to sequence above): 1; Complete Malaria Growth Media: 1X RPMI-1640 w/L-glutamine, 5.5g/L Albumax II, 367 uM Hypoxanthine, 25 mM HEPES, 0.25% Sodium Bicarbonate, 35 uM Gentamicin sulfate 2; Controls were added using the Kalypsis Pintool (Wako USA) equipped with 1536 pinhead 3; Compounds were added in a 7-point, titration with a high final concentration of 29 uM by Pintool from seven inter-plate titrations of library plates and two DMSO control plates at the beginning and end (see Yasgar et al., 2008). 4; Red blood cells infected with Plasmodium falciparum Dd2 parasites were used. 6; Lysis buffer: 20 mM Tris-HCl, 10 mM EDTA, 0.16% Saponin, 1.6% Triton-X, 10X SYBR Green. REFERENCE: Inglese J, Shamu CE, Guy RK. 2007. Reporting data from high-throughput screening of small-molecule libraries. Nat Chem Biol. doi:10.1038/nchembio0807-438 Yasgar A, Shinn P, Jadhav A, Auld D, Michael S, Zheng W, Austin CP, Inglese J, Simeonov A. 2008. Compound Management for Quantitative High-Throughput Screening. J Lab Autom 13:79-89. doi:10.1016/j.jala.2007.12.004
% is scaled to controls: 0 for no effect and ±100 for the full control effect; potency is read from the fitted curve at half-maximal effect.

| Structure (SMILES) | activity change, negative = inhibition | Potency |
| --- | --- | --- |
| Cc1ccc(C)c(NC2=C(c3ccc(C(F)(F)F)cc3)C(=O)c3ccccc32)c1 |  | 4.73 µM (active) |
| COc1cccc(CNC(=O)Cn2c(SCC(=O)Nc3ccc(F)cc3)nc3ccccc32)c1 | -22.5% |  |
| CCc1noc(-c2cn(C3CCN(C(=O)c4ccc(F)c(F)c4)CC3)nn2)n1 | 38.9% |  |
| CCOc1ccc(/C=C/C(=O)Nc2ccc3nc(N(CC)CC)cc(C)c3c2)cc1OC |  | 1.88 µM (active) |
| CCOC(=O)c1c(C)[nH]c(C)c1S(=O)(=O)N1CCN(c2cccc(C(F)(F)F)c2)CC1 | 19.3% |  |
| O=C(CSc1nccn1-c1cccc(Cl)c1)NO | 16.2% |  |
| Cc1ccc2nc(C)cc(Nc3ccc([N+](=O)[O-])cc3)c2c1 |  | 6.68 µM (active) |
| COc1ccc(CCN2CC(C(=O)N3CCC(CO)CC3)CCC2=O)cc1 (stereo not given) | 0% |  |
| Cc1ccc2[nH]c(-c3ccccc3)cc(=O)c2c1 |  | 4.73 µM (active) |
| CN(C)C[C@@H]1CN(S(C)(=O)=O)C[C@H]1NC(=O)c1ccccc1 | 12.9% |  |
| O=C1NCCCCCCN(Cc2ccncc2)[C@@H]2CN(C(=O)NC3CCCCC3)CC[C@@H]12 | 5.81% |  |
| COc1ccc(-n2nc(C)c([C@@H]3C=C[C@@H](NCc4cccc(Cl)c4)C3)c2C)cc1 |  | 1.37 µM (active) |
| COc1ccc(-c2nnc(C[C@@H]3C[C@@H](C(C)C)[C@H](CN4CCC(O)CC4)C=C3C)o2)cc1 |  | 9.44 µM (active) |
| CN(CC1(C)CCOCC1)C(=O)c1ccoc1 | 15.7% |  |
| COc1ccc(NC2=C(c3ccc(OC)cc3)C(=O)c3ccccc32)cc1 |  | 5.96 µM (active) |
| COc1ccc(-n2nc3n(c2=O)CCN(C(=O)c2ccc(Cl)cc2)C3)cc1 | -20.5% |  |
| CCN(CC)C(=O)N1CCCCC1c1noc(COc2ccc(F)cc2)n1 (stereo not given) | 6.79% |  |
| CN1CCN(c2ccc(Nc3ccnc4cc(Cl)ccc34)cc2)CC1 |  | 0.188 µM (active) |
| O=C1NC(=NC2CCCCC2)C2(CCN(Cc3ccc(F)cc3)C2)N1c1cc(F)cc(F)c1 (stereo not given) |  | 4.22 µM (active) |
| Cc1cc(NC(=O)CSc2ccc3nnc(-c4cccc(F)c4)n3n2)no1 |  | 5.96 µM (active) |

| Structure (SMILES) | activity change, negative = inhibition | Potency |
| --- | --- | --- |
| CC(Oc1ccccc1)C(=O)Nc1nc(-c2ccccn2)cs1 (stereo not given) |  | 8.41 µM (active) |
| COc1ccc(NC(=O)c2ccc(-c3nnc4ccc(NC(=O)C5CC5)cn34)cc2)cc1 |  | 2.66 µM (active) |
| CC1(C)N=C(N)N=C(N)N1c1ccc(OCCCOc2ccccc2)c(Cl)c1 |  | 2.99 µM (active) |
| CCOC(=O)c1c(NC(=O)COc2ccc(F)cc2)sc2c1CCC(C)C2 (stereo not given) | 21.2% |  |
| COc1ccc(-c2cc3c(=O)n(CCNC(=O)c4ccc(N(C)C)cc4)ccn3n2)cc1 | -7.95% |  |
| COC(=O)c1[nH]c2cccc(Cl)c2c1NC(=O)CN1CCCCC1C (stereo not given) | -8.86% |  |
| CCCn1ccc2sc(C)c(C(=O)O)c2c1=O | 8.71% |  |
| COc1ccc(Nc2cc(O)c3ncccc3c2)cc1 |  | 0.75 µM (active) |
| O=C(c1cc2cc(Br)ccc2[nH]1)N1CCc2ccccc21 | -28.9% |  |
| CC(C)N1C(=S)N(Cc2ccco2)C(=O)C1CC(=O)Nc1ccccc1 (stereo not given) |  | 1.68 µM (active) |
| COc1ccc(C2Cn3cnc(C(=O)N4CCC(C(=O)Nc5ccc(F)c(C)c5)CC4)c3CO2)cc1 (stereo not given) | 2.95% |  |
| CCCC1c2nccn2CCCN1C(=O)c1cnco1 (stereo not given) | 16.6% |  |
| Cc1cc(C)cc(N=Cc2[nH]c3ccc(Br)c(Cl)c3c2O)c1 |  | 11.9 µM (active) |
| Cc1ccncc1C(=O)NCC(=O)N1CCCCCNC(=O)CC1c1ccccc1 (stereo not given) | 1.1% |  |
| COc1cccc(CNc2ccc3c(c2)nc(C)n3C)c1OC | 33.3% |  |
| O=C(Nc1ccc2c(c1)C(=O)N1CCC[C@H]1C(=O)N2)c1cc(-c2ccccc2)n[nH]1 | -18.8% |  |
| COc1cc2nc(Nc3ccc(C)c(Cl)c3)nc(N)c2cc1OC |  | 2.11 µM (active) |
| Cc1nncn1C1CCN(S(=O)(=O)c2ccc(F)c(F)c2)CC1 | 9.9% |  |
| CCOC(=O)c1ccc(NC2=CC(c3ccc(F)cc3)N(c3ccc(C(=O)OCC)cc3)C2=O)cc1 (stereo not given) |  | 8.41 µM (active) |
| Clc1ccc(Cn2ncc3c(N4CCOCC4)ncnc32)cc1 | 12.7% |  |

| Structure (SMILES) | activity change, negative = inhibition | Potency |
| --- | --- | --- |
| COc1ccc(C)cc1NCc1cc(=O)oc2cc(-c3ccccc3)c(O)cc12 |  | 5.31 µM (active) |
| O=C(NCc1ccccc1)N1CCC2(CC1)CC(N(C(=O)c1ccccc1)C1CC1)CCO2 (stereo not given) | -10.8% |  |
| CCCN(CCC)CCCNc1ccc(C(=O)Nc2cccc(OC)c2)cc1[N+](=O)[O-] |  | 5.96 µM (active) |
| O=C(COC(=O)c1ccc(-n2cnnn2)cc1)c1ccc(Br)cc1 | 22.8% |  |
| Cc1nn(-c2ccc(C(C)(C)C)cc2)c(C)c1[C@@H]1C=C[C@@H](NC(=O)c2ccco2)C1 |  | 12.2 µM (active) |
| CCN(CC)C(=O)[C@@H](C)C1CC[C@@]2(C)CC[C@H](NC(=O)COc3ccccc3)[C@@H](C)[C@@H]2[C@H]1O (stereo not given in full) | 1.65% |  |
| O=C(Nc1ccc([N+](=O)[O-])cc1)Nc1ccc(OC(F)F)c(Cl)c1 |  | 2.66 µM (active) |
| Cc1ccsc1CN1CCCN(S(=O)(=O)c2ccccc2)CCC(=O)NCC1 | -23.3% |  |
| Cc1ccccc1OCC(O)CN(Cc1ccccc1O)C1CCCCC1 (stereo not given) |  | 0.119 µM (active) |
| CCOC(=O)c1ccc2c(c1)N(CC(=O)N(C)c1ccccc1)C(=O)c1ccccc1S2 |  | 10.6 µM (active) |
| Cn1cc(C(=O)NCC2CN([S+](=O)([O-])c3ccccc3Cl)CC23CN(c2ccccc2)C3)cn1 (stereo not given) | -15.3% |  |
| COc1ccccc1-c1nnc2sc(COc3ccc(F)cc3)nn12 | -15% |  |
| Cc1c(C(=O)N2CCN(c3ccccn3)CC2)oc2ccccc12 | 24.9% |  |
| Cc1ccc(CN2COc3cc(C)c4c(oc(=O)c5ccccc54)c3C2)cc1 |  | 1.33 µM (active) |
| COc1ccc2cc3cc(C(=O)NCCC(C)C)oc3nc2c1 | 61.6% |  |
| Cc1cccc(N(C)S(=O)(=O)c2nnc(NC(=O)C(C)Oc3ccccc3)s2)c1 (stereo not given) | -12.3% |  |
| O=C(CC[C@@H]1CNC(=O)[C@@H]2C[C@H](NC(=O)Nc3cccc(Cl)c3)CN12)NCc1cccnc1 | 18.7% |  |
| COc1cccc(CN(C)C2CCc3ccccc32)c1 (stereo not given) | -11.5% [at 43.1 µM] |  |
| O=C(C1CC1)N(Cc1nc2ccccc2c(=O)[nH]1)Cc1cccs1 | 20.1% |  |
| CC(C)c1ccc(CN2CC(CNc3cccnc3)C3(C2)CN(c2ccccc2)C3)cc1 (stereo not given) |  | 4.85 µM (active) |
